In the library only some 12% were active in any assay of this set; here they are far more common.
WT yeast gro inh = growth inhibition of WT yeast, mitochondrial fusion screen. hit rate 2.1% among 190,000. mitochondrial fusion phenotypic screen, WT strain. inhibition, % at 10 µM; in the data active means inhibition above about 58%; tested in S. cerevisiae
Calpain2 inh = inhibitors of pig calpain II; purified calpain II, fluorogenic peptide substrate, 30 min; inhibition, % at 16 µM; hit rate 0.37% among 220,000; AID 1236;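 active means inhibition above about 50%, limit read from the data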
L major viab = Leishmania major promastigote growth inhibition. Leishmania major promastigotes, resazurin fluorescence viability. inhibition, % at 10 µM. hit rate 9% among 200,000; in the data active means inhibition above about 50%;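 further: promastigotes grown with compound for 44 hours at 28 °C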
ROMK mod = human ROMK K+ channel modulation, primary screen. B-score at 10 µM. AID 1918. P48048. Tet-inducible ROMK, thallium flux fluorescence; actives lie on both sides. hit rate 2% among 130,000;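 active means signal ratio slope over the read window, or its plate-corrected B-score, at least 3 SD from the plate mean, either direction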;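 further: B-score of the F/F0 ratio slope over 7 to 12 s after thallium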
Cl transport mod = KCC2 (human) Cl- transport modulation. Q9H2X9. KCC2 cells, thallium flux FluoZin-2 fluorescence. B-score of Tl+ flux slope (higher = more flux/activation; lower = inhibition) at 10 µM. hit rate 2.2% among 190,000. AID 1456;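 active means thallium flux slope and its plate-corrected score both differing from the plate sample mean at a set confidence after two filtering rounds, in either direction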;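 further: slope of fluorescence scaled to starting intensity during 10 to 20 s after thallium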
Target sequence (Q9H2X9 whole entry, looked up): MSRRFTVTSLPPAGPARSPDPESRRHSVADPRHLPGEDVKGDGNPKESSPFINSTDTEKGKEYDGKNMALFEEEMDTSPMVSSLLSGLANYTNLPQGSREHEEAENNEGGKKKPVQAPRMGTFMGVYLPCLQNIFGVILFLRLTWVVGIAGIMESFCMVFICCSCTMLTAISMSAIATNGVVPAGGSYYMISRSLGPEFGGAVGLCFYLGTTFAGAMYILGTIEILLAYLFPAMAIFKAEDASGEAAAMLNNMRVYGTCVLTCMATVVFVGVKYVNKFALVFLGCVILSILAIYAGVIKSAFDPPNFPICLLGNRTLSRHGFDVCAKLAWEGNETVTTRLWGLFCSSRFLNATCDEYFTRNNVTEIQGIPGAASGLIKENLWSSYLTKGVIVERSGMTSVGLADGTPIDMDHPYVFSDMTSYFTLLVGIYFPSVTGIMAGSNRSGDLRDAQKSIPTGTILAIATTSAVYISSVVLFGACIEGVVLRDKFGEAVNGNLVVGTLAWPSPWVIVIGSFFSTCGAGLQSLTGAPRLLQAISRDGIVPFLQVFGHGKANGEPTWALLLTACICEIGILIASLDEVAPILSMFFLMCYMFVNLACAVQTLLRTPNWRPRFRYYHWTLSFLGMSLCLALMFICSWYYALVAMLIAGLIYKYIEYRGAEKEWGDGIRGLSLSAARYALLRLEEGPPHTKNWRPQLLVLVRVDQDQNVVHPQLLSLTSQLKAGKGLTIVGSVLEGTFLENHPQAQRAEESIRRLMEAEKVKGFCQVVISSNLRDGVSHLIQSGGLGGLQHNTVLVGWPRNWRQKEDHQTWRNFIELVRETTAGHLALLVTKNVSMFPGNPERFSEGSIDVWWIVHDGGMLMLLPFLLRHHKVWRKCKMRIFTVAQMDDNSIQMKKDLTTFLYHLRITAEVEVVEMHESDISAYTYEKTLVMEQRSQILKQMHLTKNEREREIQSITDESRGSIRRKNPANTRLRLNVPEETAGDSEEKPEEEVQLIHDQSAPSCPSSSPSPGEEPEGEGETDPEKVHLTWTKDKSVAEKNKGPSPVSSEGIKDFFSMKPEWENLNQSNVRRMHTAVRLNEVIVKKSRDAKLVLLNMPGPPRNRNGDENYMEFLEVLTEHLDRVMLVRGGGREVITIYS
KCC2 sec1 = KCC2 (human) modulation, secondary assay; HEK293-KCC2, thallium flux, FluoZin2 fluorescence; stronger effect = higher value; normalised thallium flux (F/F0 slope) at 10 µM; shares compounds with Cl transport mod; AID 1713; hit rate 15% among 3,700;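 active means thallium flux slope above the same plate's solvent-only control mean plus 3 SD; inconclusive means the two replicate wells disagree; inactive means no significant difference from solvent-only control wells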
KCC2 bumet counter = thallium flux despite bumetanide block in KCC2 cells, secondary assay 3 | shares compounds with Cl transport mod | HEK293-KCC2 + bumetanide/ouabain, thallium flux FluoZin2; stronger effect = higher value | normalized thallium flux at 10 µM | hit rate 49% among 3,700 | AID 1714;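 active means thallium entry rate above the same plate's blocked-transporter control wells by more than 3 SD; inconclusive means the two repeat wells disagree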;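 further: raw slope of fluorescence over initial fluorescence between 10 and 20 s after thallium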
KCC2 secondary2 = KCC2 (human) modulation, second secondary assay | hit rate 23% among 3,700 | HEK293-KCC2, thallium flux FluoZin2 fluorescence; actives lie on both sides; F/F0 rise rate, 10–20 s post-thallium | AID 1715 | normalized thallium flux at 10 µM | shares compounds with Cl transport mod;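 active means thallium flux slope more than 3 SD above or below the plate's solvent-only control mean, mostly below; inconclusive means the two repeat wells disagreed; inactive means no significant shift from solvent-only controls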
HEK counter1 = acts in parental HEK cells, KCC2 counter-screen. shares compounds with Cl transport mod. HEK293 parental cells, thallium flux FluoZin2, ouabain; baseline-ratio fluorescence slope, 10–20 s after thallium. thallium flux rate (normalised fluorescence) at 10 µM. hit rate 46% among 3,700;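 active means thallium flux rate significantly above the same plate's solvent-only control wells, beyond their mean plus 3 SD; inconclusive means the two replicate wells gave conflicting results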
KCC2 retest ouab = modulates human KCC2 on retest with ouabain; shares compounds with Cl transport mod; HEK293-KCC2, thallium flux FluoZin2 fluorescence; bidirectional: low = inhibitor, high = activator; raw Tl+ flux slope (below DMSO = inhibition, above = activation) at 10 µM; hit rate 48% among 3,700;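 active means thallium flux slope beyond 3 SD from same-plate DMSO control mean in most replicates, usually higher, sometimes lower; inconclusive means repeat tests gave conflicting results; inactive means no significant difference from controls in most replicates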;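 further: slope of initial-normalized fluorescence between seconds 10 and 20 after thallium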
HEK counter2 = counter-screen for KCC2 modulators: effect in parental HEK293 cells; thallium flux slope at 10 µM; shares compounds with Cl transport mod; hit rate 33% among 3,700; thallium flux FluoZin-2 fluorescence slope;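 active means thallium flux slope above the same plate's solvent-control mean plus 3 SD in both duplicate wells; inconclusive means duplicate wells that disagreed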;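 further: run without ouabain in cells lacking the KCC2 cotransporter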
Large screens that a line does not name were inactive (follow-up assays come after a bar, where shown).

Cc1cc(=S)[nH]c2ccccc12	Cl transport mod 5.84 | KCC2 sec1 inactive | KCC2 bumet counter 0.0154 | KCC2 secondary2 inactive | HEK counter1 0.0151 | KCC2 retest ouab inconclusive | HEK counter2 0.0148
Cc1cc(C)cc(OCC(=O)NNC(=O)c2cc3ccccc3o2)c1	Cl transport mod 31 | KCC2 sec1 0.019 | KCC2 bumet counter 0.1 | KCC2 secondary2 inactive | HEK counter1 0.034 | KCC2 retest ouab 0.059 | HEK counter2 0.015
O=C(Nc1nnc(-c2ccc3c(c2)CCCC3)o1)c1c(F)cccc1F	Cl transport mod 15.7 | KCC2 sec1 0.0169 | KCC2 bumet counter 0.0466 | KCC2 secondary2 inactive | HEK counter1 0.0203 | KCC2 retest ouab 0.0346 | HEK counter2 0.0128
O=C(NC(=S)Nc1ccc(CN2CCOCC2)cc1)c1ccc(-c2ccc(Br)cc2)o1	Cl transport mod 5.3 (no result: WT yeast gro inh, L major viab, ROMK mod) | KCC2 sec1 inactive | KCC2 bumet counter inactive | KCC2 secondary2 inactive | HEK counter1 0.018 | KCC2 retest ouab inconclusive | HEK counter2 inactive
Cc1ccc([N+](=O)[O-])c(-c2n[nH]c(=S)n2-c2cccc(Cl)c2)c1	Cl transport mod 7.13 (no result: WT yeast gro inh, L major viab, ROMK mod) | KCC2 sec1 0.014 | KCC2 bumet counter 0.0322 | KCC2 secondary2 inactive | HEK counter1 0.0122 | KCC2 retest ouab inconclusive | HEK counter2 0.0119
Cc1ccc2c(C)cc(=S)[nH]c2c1	Cl transport mod 28.8 | KCC2 sec1 inactive | KCC2 bumet counter 0.0197 | KCC2 secondary2 inactive | HEK counter1 0.024 | KCC2 retest ouab 0.0301 | HEK counter2 0.021
O=C(NCCc1ccccc1)c1nc2nc(-c3cccs3)cc(C(F)(F)F)n2n1	Cl transport mod -2.5 | KCC2 sec1 inactive | KCC2 bumet counter inactive | KCC2 secondary2 inactive | HEK counter1 inactive | KCC2 retest ouab inactive | HEK counter2 inactive
O=[N+]([O-])C(=C1NCCN1)C(Cl)=C(Cl)Cl	none
Clc1nc(Nc2ccccc2)nc(Nc2ccccc2)n1	none
COC(=O)c1sccc1NC(=S)OC	Cl transport mod 4.7 (no result: WT yeast gro inh, L major viab, ROMK mod) | KCC2 sec1 inconclusive | KCC2 bumet counter 0.012 | KCC2 secondary2 inactive | HEK counter1 0.016 | KCC2 retest ouab inconclusive | HEK counter2 0.013
O=C(Nc1ccc(F)cc1)C1CCC(N2C(=O)c3ccccc3C2=O)CC1 (configuration not stated)	none
Cc1[nH]n(-c2ccccc2)c(=O)c1/C=N/N(c1ccccc1)c1ccccc1	Cl transport mod 68.3 | KCC2 sec1 inconclusive | KCC2 bumet counter 0.107 | KCC2 secondary2 0.0718 | HEK counter1 0.0628 | KCC2 retest ouab 0.088 | HEK counter2 0.0615
CC(C)n1c(SCC(=O)N2c3ccccc3CCc3ccccc32)nc2c1c(=O)n(C)c(=O)n2C	none (no result: WT yeast gro inh, Calpain2 inh)
COc1ccc(/C=C/c2nnc(NC(=O)C(C)(C)C)s2)cc1	none (no result: WT yeast gro inh, L major viab, ROMK mod)
Cc1cc(C)c2nc(SCC(=O)NNC(=O)c3ccco3)c(C)cc2c1	Cl transport mod 4.8 | KCC2 sec1 inactive | KCC2 bumet counter 0.021 | KCC2 secondary2 inactive | HEK counter1 0.0098 | KCC2 retest ouab inactive | HEK counter2 0.013
O=c1c2nccnc2[nH]c(=S)n1Cc1ccccc1	none
CC(C)(C)C1=CC(=Nc2ccccc2N)C=C(C(C)(C)C)C1=O	none
COc1ccc(N(C)S(=O)(=O)c2cccc(C(=O)OCC(=O)NCc3ccccc3OC)c2)cc1	none (no result: WT yeast gro inh, L major viab, ROMK mod)
O=S(=O)(c1ccc(S(=O)(=O)N(Cc2cccs2)CC2CCCO2)cc1)N1CCCCC1 (configuration not stated)	none (no result: Cl transport mod)
COC(=O)c1ccc(Cl)c(NC(=O)CN(c2ccccc2)S(=O)(=O)c2ccc(OC)cc2)c1	Cl transport mod -4.4 (no result: ROMK mod) | KCC2 sec1 inactive | KCC2 bumet counter inactive | KCC2 secondary2 inconclusive | HEK counter1 inactive | KCC2 retest ouab 0.019 | HEK counter2 inactive
c1ccc(-c2ccc(-n3ccnc3)cc2)cc1	none (no result: Cl transport mod) | KCC2 sec1 inactive | KCC2 bumet counter inactive | KCC2 secondary2 inconclusive | HEK counter1 inactive | KCC2 retest ouab 0.0174 | HEK counter2 inactive
Cc1ccc(C(=O)OCc2ccc3c(c2)OCO3)cc1S(=O)(=O)N1CCCCC1	none (no result: Cl transport mod)
Cc1ccc(-n2[nH]c(C)c(/C=N/c3cccc(C)n3)c2=O)cc1	Cl transport mod 4.91 (no result: WT yeast gro inh, L major viab) | KCC2 sec1 inactive | KCC2 bumet counter 0.0128 | KCC2 secondary2 inactive | HEK counter1 0.0129 | KCC2 retest ouab inconclusive | HEK counter2 inactive
CCOc1ccc(-c2nc(-c3ccccc3)no2)cc1OCC	none (no result: ROMK mod, Cl transport mod)
Cc1ccc(NS(=O)(=O)c2ccc(NC(=O)[C@@H]3CCCC[C@@H]3C(=O)O)cc2)c(C)c1	none (no result: ROMK mod, Cl transport mod)
Cc1cccc(/N=C/c2c(C)[nH]n(-c3ccccc3)c2=O)n1	Cl transport mod 17.7 (no result: WT yeast gro inh, L major viab, ROMK mod) | KCC2 sec1 inactive | KCC2 bumet counter 0.0321 | KCC2 secondary2 inactive | HEK counter1 0.0124 | KCC2 retest ouab inconclusive | HEK counter2 inconclusive
COc1cc(CNCCc2ccccc2F)ccc1OCC(=O)N1CCCCC1	none
S=c1[nH]nc(-c2ccccc2)n1/N=C/c1cccs1	none (no result: ROMK mod, Cl transport mod) | KCC2 sec1 inactive | KCC2 bumet counter 0.04 | KCC2 secondary2 0.043 | HEK counter1 0.025 | KCC2 retest ouab 0.037 | HEK counter2 0.027
C/C(=N\NC(=S)Nc1ccc(F)cc1)C1CC1	Cl transport mod 8.4 (no result: ROMK mod) | KCC2 sec1 inactive | KCC2 bumet counter 0.024 | KCC2 secondary2 inactive | HEK counter1 0.018 | KCC2 retest ouab 0.028 | HEK counter2 0.022
CCCCCCn1c(CN2CCN(C(=O)OCC)CC2)nc2c1c(=O)n(C)c(=O)n2C	none (no result: WT yeast gro inh, Calpain2 inh)
Cc1ccc(/C(N)=N/OC(=O)c2cc(-c3ccccc3)nc3ccccc23)cc1	none
O=c1[nH]cc(COCC(F)CCl)c(=O)[nH]1 (configuration not stated)	none (no result: WT yeast gro inh, L major viab, ROMK mod)
C/C(CC1CC(C)OC1=O)=N\NC(N)=S (configuration not stated)	none
O=[N+]([O-])c1ccc(/C=N/Nc2nc(N3CCCC3)nc(N3CCCC3)n2)o1	L major viab 99.3, Cl transport mod 6.13 | KCC2 sec1 inactive | KCC2 bumet counter inactive | KCC2 secondary2 inactive | HEK counter1 inactive | KCC2 retest ouab inactive | HEK counter2 inactive
COC(=O)C1CC(c2ccc(Cl)cc2)=NO1 (configuration not stated)	none
CNC(=O)/C(C#N)=C\c1cc(C)n(-c2ccc(N3CCOCC3)cc2)c1C	none
COC(=O)CCC(=O)N1CN2CN(C(=O)CCC(=O)OC)CC([N+](=O)[O-])(C2)C1	none (no result: WT yeast gro inh, L major viab, ROMK mod)
Cc1onc(-c2c(Cl)cccc2Cl)c1C(=O)ONC(=O)c1cc(C(F)(F)F)cc(C(F)(F)F)c1	none (no result: WT yeast gro inh, L major viab, ROMK mod, Cl transport mod)

Compound activity from PubChem BioAssay.
